Records with an inconclusive call do not appear. Entries that show only a call come without a potency. Active and inactive are the calls of the source. Calls follow the shape of the dose curve; as a rule, active = well fitted activation curve with a large enough effect in the repeat runs; inconclusive = weak or mixed curves; inactive = flat fitted curve, though single readings scatter.
Potency is read from the fitted curve at half-maximal effect.

The nature of this assay: A CellTox Green Cytotoxicity Assay to monitor cytotoxicity in HEK293 cells - 40 hour (AID 1224871). Also: nearly all actives have a fitted effect of over 45% in size. The following applies: CellTox Green fluorescence; series mostly up to 76.8 µM. The text has this: National Center for Advancing Translational Sciences [NCATS]
NIH Chemical Genomics Center [NCGC]
U.S. Environmental Protection Agency [EPA]
National Institutes of Environmental Health Sciences [NIEHS]
National Toxicology Program [NTP]
Cell-based models are critical for drug discovery. Determining the natural cytotoxic effects resulting from test compounds is an essential research activity. A CellTox Green Cytotoxicity Assay to monitor cytotoxicity in real time of continues cell culture during 40 hours of the compound treatment was used to screen Tox21 10K library compounds in Hek293 cells. CellTox Green Cytotoxicity Assay is a nonlytic, homogeneous, biofluorescent method to measure cytotoxicity in cell culture after experimental manipulation. The assay system uses a proprietary asymmetric cyanine dye that is excluded from viable cells but preferentially stains the dead cell's DNA. […] Viable cells produce no appreciable increases in fluorescence. Therefore, the fluorescence signal produced by the binding interaction with dead cell DNA is proportional to cytotoxicity.
The mixture of Hek293 cell suspension and reagents were dispensed at 600cells/6 ul/well in 1536-well tissue culture treated black solid bottom plates using a Multidrop dispenser. After the assay plates were incubated at a 37 C/5% CO2 incubator for 5 hours, 23 nL of compounds dissolved in DMSO, positive and negative controls was transferred to the assay plate by a pintool work station. The plates were incubated at 37 C for 40 hours. The fluorescence intensity were measured at 0h, 8h, 16h, 24h, 32h and 40h time points using ViewLux plate reader during compound treatment.
Regarding `c1coc(-c2nc3ccccc3[nH]2)c1`, the Potency result was “inactive”.

With `CC(C)CC(N(C)C)C1(c2ccc(Cl)cc2)CCC1` (stereo not given), the Potency is 23.9 µM (active).

Turning to `CN1CCC(N(Cc2ccccc2)c2ccccc2)CC1`, the Potency entry was “inactive”.

As for `CC(=O)C(Cl)Cl`, the Potency result was “inactive”.

In the case of `O=C1OC(=O)C2C1C1(Cl)C(Cl)=C(Cl)C2(Cl)C1(Cl)Cl` (stereo not given), the Potency result was “inactive”.

On to `O=C(N[C@H]1CN2CCC1CC2)c1cc2ccoc2cn1`, for which the Potency result is “inactive”.

On to `O=C1OC(CCN2CCCCC2)OC1(c1ccccc1)c1ccccc1` (stereo not given), for which the Potency result is “inactive”.

In the case of `COP(=S)(OC)Oc1ccc(S(N)(=O)=O)cc1`, the Potency entry was “inactive”.

For the molecule `ClC(Br)Br`, the Potency entry is “inactive”.

Consider `CC1=NNC(=O)N(/N=C/c2cccnc2)C1`, for which the Potency entry was “inactive”.

With `Nc1n[nH]c(N)n1`, the Potency entry was “inactive”.

Regarding `CN/C(=N\[N+](=O)[O-])NCC1CCOC1` (stereo not given), the Potency result was “inactive”.

Take `CCC#N`: the Potency result is “inactive”.

`COc1ccc2c(c1OC)CN1CCc3cc4c(cc3C1C2)OCO4` (stereo not given): the Potency result is “inactive”.

As for `CCCCOC(=O)c1ccccc1C(=O)O`, the Potency entry was “inactive”.

Regarding `CCCCCCI`, the Potency result was “inactive”.

On to `N#CC(Cl)(Cl)Cl`, for which the Potency result is “inactive”.

`CNC(=O)Oc1cccc(C(C)C)c1`: the Potency result was “inactive”.

For the molecule `CC(C=O)Cc1ccc2c(c1)OCO2` (stereo not given), the Potency entry was “inactive”.

Regarding `C=CC1CC=CCC1` (stereo not given), the Potency result was “inactive”.

Consider `CN(C)CCc1ccc(O)cc1`, for which the Potency entry is “inactive”.

For the molecule `COC(=O)c1ccccc1S(=O)(=O)NC(=O)N(C)c1nc(C)nc(OC)n1`, the Potency entry is “inactive”.

Regarding `C#CCN1C(=O)COc2cc(F)c(N3C(=O)C4=C(CCCC4)C3=O)cc21`, the Potency entry is “inactive”.

For the molecule `N#CCBr`, the Potency entry is “inactive”.

Take `O=C(NCO)NCO`: the Potency entry was “inactive”.

As to `CCC(=O)C(CCN(C)C)(c1ccccc1)c1ccccc1`, the Potency entry is “inactive”.

As for `CC(CCc1ccccc1)NC(C)C(O)c1ccc(O)cc1` (stereo not given), the Potency result is “inactive”.

`CC(CC(C#N)(c1ccccc1)c1ccccc1)N(C)C` (stereo not given): the Potency result is “inactive”.

For `COc1cc(C[C@@H](C)N)c(OC)cc1C`, the Potency entry was “inactive”.

Turning to `CCOP(=O)(N=C1SCCS1)OCC`, the Potency result is “inactive”.

Consider `CCCSC(=O)Cl`, for which the Potency entry was “inactive”.

Regarding `c1cc[c]([Hg][c]2ccccc2)cc1`, the Potency was 34.7 µM (active).

On to `ClCCCN1CCN(c2cccc(Cl)c2)CC1`, for which the Potency entry was “inactive”.

As to `C=C(C)CN(CC)c1c([N+](=O)[O-])cc(C(F)(F)F)cc1[N+](=O)[O-]`, the Potency entry was “inactive”.

Consider `CN(N=O)C(N)=O`, for which the Potency result is “inactive”.

Turning to `CS(=O)(=O)c1cc(C(F)(F)F)ccc1C(=O)c1cnoc1C1CC1`, the Potency entry was “inactive”.

`Cc1nc(N)nc(N)n1`: the Potency result was “inactive”.

`Nc1ccccc1Cl`: the Potency result is “inactive”.

As for `C#C[C@]1(O)C=C[C@H]2[C@@H]3CCC4=CC(=O)CC[C@@H]4[C@H]3CC[C@@]21CC`, the Potency result was “inactive”.

In the case of `ClCC(Cl)(Cl)Cl`, the Potency entry is “inactive”.
